{"source": "PubChem BioAssay (EPA / NIEHS)", "note": "Activity calls are given as the source filed them. The calls were made as follows: active = hit-call score of the fitted dose curve at least 0.9, where 1 is the maximum; inactive = score below 0.9."}
{"assay": "CCTE_Shafer_MEA_acute_spike_number: CCTE's Neural Acute Assay for Total Number of Spikes, Shafer Lab (AID 2284008);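 as to AC50: curve fitted for decrease in spike count so AC50 reflects inhibitors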", "description": "CCTE_Shafer_MEA_acute assay is conducted using Axion Biosystems 48 well microelectrode array (MEA) plates and Maestro recording system. Each well of the MEA plate contains a grid of 16 microelectrodes embedded in the culture surface. Electrically active cells, such as neurons, can be cultured over the electrodes, and electrical activity in these cells can be recorded extracellularly. The spontaneous firing of neurons is captured from each electrode on a microsecond timescale providing both temporally and spatially precise data. […] The CCTE_Shafer_MEA_acute assay uses primary cultures of rat cortical neurons. As these cultures mature over time, neural networks develop functional activity and form cohesive networks in which electrical activity can be highly coordinated. Baseline 40-minute recordings are made on days post-plating 13 or 15, followed by a secondary 40-minute recording after chemical exposure.CCTE_Shafer_MEA_acute_spike_number is a component of the CCTE_Shafer_MEA_acute assay. It measures the total number of spikes (action potential firings) in a 40-minute recording in a microelectrode array (MEA) using Axion Biosystems Maestro 768 channel amplifier with the AxIS adaptive spike detector. The recordings before and after chemical treatment are used to calculate a percent change in the spike number in each well. Data from the assay component CCTE_Shafer_MEA_acute_spike_number was analyzed into 1 assay endpoint. This assay endpoint, CCTE_Shafer_MEA_acute_spike_number, was analyzed in the negative analysis fitting direction relative to DMSO as the negative control and baseline of activity. Using a type of functional reporter, gain or loss-of-signal activity can be used to understand electrical activity.\nSpontaneous activity in the cortical cultures was recorded using an Axion Biosystems Maestro 768 channel amplifier and Axion Integrated Studios (AxIS) v1.8 (or later) software. The amplifier recorded from all channels simultaneously (gain = 1200 x; sampling rate = 12.5 kHz/channel): raw signals were filtered with a Butterworth band-pass filter (300-5000 Hz), which filters out slower local field potentials leaving only fast potentials, i.e., \"spikes\", arising from extracellular currents associated with action potentials (Pine 2006; Wheeler and Nam 2011). On-line spike detection of filtered signals was conducted with the AxIS adaptive spike detector, using a threshold of 8x the root mean squared (rms) noise on each channel. Any electrodes with rms noise levels greater than 5 uV were grounded (e.g., no data were recorded). Once grounded, an electrode was grounded for the duration of the experiment. All recordings were conducted at 37 C. Wells were deemed usable if on the day of the exposure >/= 10 electrodes were active (defined as >/= 5 spikes/min). On DIV 13 or 15, a minimum of three wells from one cortical culture preparation were treated with each compound (0.03-40 uM). Prior to recording baseline activity, each mwMEA plate was placed in the Maestro at 37 C and allowed to sit for 20 min while firing rates stabilized. Baseline activity (40 min) was recorded before the addition of each compound. An additional 40 min of spontaneous activity was recorded in the presence of each compound. Changes in network parameters relative to baseline were assessed following compound treatment."}
{"smiles": "Nc1ccc2ccccc2c1", "AC50": "109 nM (active)"}
{"smiles": "ClC(Cl)(Cl)c1ccccc1", "outcome": "inactive"}
{"smiles": "CC(C)(C)c1ccccc1OP(=O)(Oc1ccccc1)Oc1ccccc1", "AC50": "1330 nM (active)"}
{"smiles": "CCCCC(CC)COP(=O)(Oc1ccccc1)Oc1ccccc1", "note": "(stereo unspecified)", "AC50": "15000 nM (active)"}
{"smiles": "CCC(C)(C)c1ccc(O)cc1", "AC50": "186 nM (active)"}
{"smiles": "CCOP(=S)(Oc1ccc([N+](=O)[O-])cc1)c1ccccc1", "note": "(stereo unspecified)", "AC50": "24900 nM (active)"}
{"smiles": "CCC1(c2ccccc2)C(=O)N=C(O)NC1=O", "note": "(stereo unspecified)", "outcome": "inactive"}
{"smiles": "Cc1ccc(N)cc1N", "outcome": "inactive"}
{"smiles": "ClC1=C(Cl)C2(Cl)C3C(Cl)C(Cl)CC3C1(Cl)C2(Cl)Cl", "note": "(stereo unspecified)", "outcome": "inactive"}
{"smiles": "CC(Cl)(Cl)C(=O)O", "outcome": "inactive"}
{"smiles": "CCOc1ccc(C(C)(C)COCc2cccc(Oc3ccccc3)c2)cc1", "outcome": "inactive"}
{"smiles": "[N-]=[N+]=[N-]", "outcome": "inactive"}
{"smiles": "COCCOCCO", "outcome": "inactive"}
{"smiles": "c1ccc2c(c1)Nc1ccccc1S2", "AC50": "4420 nM (active)"}
{"smiles": "COP(=O)(CCC(=O)NCO)OC", "outcome": "inactive"}
{"smiles": "O=C(O)C1C(C(=O)O)C2(Cl)C(Cl)=C(Cl)C1(Cl)C2(Cl)Cl", "note": "(stereo unspecified)", "outcome": "inactive"}
